Data: PubChem BioAssay (NCATS)
Several values for one entry are separate records, joined by “and”; a condition that tells them apart may be missing. Identical values can stand only once. Inconclusive results are not listed. Unmarked numbers belong to inactive results. Activity calls are given as the source filed them. Calls come from the whole dose curve; as a rule, active = well fitted curve in the direction sought with a large enough effect; inconclusive = small, poorly fitted or top-dose-only effect, or another doubt; inactive = no such curve, though single readings can be large; an effect the other way counts as inactive or inconclusive.

Columns and labels:
[1] = Viability qHTS for spleen associated tyrosine kinase inhibitor (SYKi) naive MV4-11 cells (AID 1963823); note: nearly all actives have a fitted effect of over 40% in size; note: potency is the fitted concentration of half-maximal effect
In short: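 Read-out: CellTiter-Glo luminescence. Exposure: 72 hr, 37 C, 5% CO2, 95% humidity. Cells: MV4-11 without SYK inhibitor history, 500/well, qHTS format.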

[2] = Viability qHTS for spleen associated tyrosine kinase inhibitor (SYKi) drug resistant MV4-11 cells (AID 1963824); note: nearly all actives have a fitted effect of over 35% in size; note: potency is the fitted concentration of half-maximal effect
In short: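 SYK inhibitor-resistant MV4-11 AML cells, 500 per well, added to predispensed compounds and incubated 72 hr at 37 C, 5% CO2. Viability measured by CellTiter-Glo luminescence after 10 min at room temperature.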

[3] = Quantitative highthroughput screen to assess conditional lethalithy of NOMO1 cells grown in RPMI1640 with untreated serum (RPMI+s) (AID 1963876); note: nearly all actives have a fitted effect of over 35% in size; note: potency is the fitted concentration of half-maximal effect;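 for Viability: 100% = DMSO wells and 0% = empty wells without cells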
In short: (§1)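 Each medium arm—HPLM with 10% dialyzed FBS, or RPMI1640 with 5 mM glucose and 10% untreated or dialyzed FBS—was screened against an 11-point, 3-fold compound titration for 48 h at 37 °C, with CellTiter-Glo luminescence as endpoint.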

[4] = Quantitative highthroughput screen to assess conditional lethalithy of NOMO1 cells grown in RPMI1640 with dialyzed fetal bovine serum (RPMI+ds) (AID 1963877); note: potency is the fitted concentration of half-maximal effect; nearly all actives have a fitted effect of over 30% in size
In short: as §1

[5] = Cellular viability qHTS for adrenocortical cancer (ACC) cell line SW-13 (AID 1963989); details: SW-13 ACC cells viability, CellTiter-Glo, 48 h; activity (max response): hits give low values; note: nearly all actives have a fitted effect of over 65% in size; note: potency is the fitted concentration of half-maximal effect;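 for activity (max response): cells grown in serum-free medium with ITS supplement; % is set by controls: 0 for no effect and ±100 for the full control effect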
In short: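 SW-13 cells in ITS-supplemented serum-free DMEM were plated overnight, then exposed for 48 h at 37C to compound titrations (up to 46 uM final). Viability was read by CellTiter-Glo luminescence; four-parameter logistic fits gave IC50 and efficacy.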

[6] = Quantitative highthroughput screen to assess conditional lethalithy of NOMO1 cells grown in Human Plasma-Like Medium with dialyzed fetal bovine serum (HPLM+ds) (AID 1963878); note: nearly all actives have a fitted effect of over 35% in size; note: potency is the fitted concentration of half-maximal effect;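 for Viability: 100% = DMSO wells and 0% = empty wells on each plate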
In short: as §1

[7] = Quantitative highthroughput screen to assess conditional lethalithy of P12 Ichikawa cells grown in Human Plasma-Like Medium with dialyzed fetal bovine serum (HPLM+ds) (AID 1963879); details: Potency: viability; note: nearly all actives have a fitted effect of over 35% in size; note: potency is the fitted concentration of half-maximal effect; for Viability: series mostly up to about 46 µM
In short: as §1

[8] = Quantitative highthroughput screen to assess conditional lethalithy of P12 Ichikawa cells grown in RPMI1640 with dialyzed fetal bovine serum (RPMI+ds) (AID 1963880); details: Potency: P12-Ichikawa viability; note: nearly all actives have a fitted effect of over 35% in size; note: potency is the fitted concentration of half-maximal effect;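 for Viability: 100% = DMSO wells and 0% = empty wells on each plate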
In short: as §1

[9] = Quantitative highthroughput screen to assess conditional lethalithy of P12 Ichikawa cells grown in RPMI1640 with untreated serum (RPMI+s) (AID 1963881); details: Potency: viability; note: nearly all actives have a fitted effect of over 35% in size; note: potency is the fitted concentration of half-maximal effect;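 for Viability: series mostly up to about 46 µM; 100% = DMSO wells and 0% = empty wells without cells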
In short: as §1

[10] = Cellular viability qHTS for adrenocortical cancer (ACC) cell line NCI-H295R (AID 1963990); note: nearly all actives have a fitted effect of over 60% in size; note: potency is the fitted concentration of half-maximal effect
In short: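 Luminescent ATP read-out (CellTiter-Glo, 20 min RT) after 48 h drug exposure of NCI-H295R cells; a titration up to 46 uM final. Data normalized to doxorubicin (100% inhibition) and DMSO (0%); 4-parameter fit gives IC50, max response.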

[11] = Quantitative highthroughput screen to assess conditional lethalithy of SEM cells grown in RPMI1640 with unreated serum (RPMI+s) (AID 1963883); note: nearly all actives have a fitted effect of over 35% in size; note: potency is the fitted concentration of half-maximal effect;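 for Viability: 100% = DMSO wells and 0% = empty wells without cells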
In short: as §1

[12] = Quantitative highthroughput screen to assess conditional lethalithy of SEM cells grown in RPMI1640 with dialyzed fetal bovine serum (RPMI+ds) (AID 1963884); note: nearly all actives have a fitted effect of over 35% in size; note: potency is the fitted concentration of half-maximal effect;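 for Viability: series mostly up to about 46 µM; 100% = DMSO control wells and 0% = empty wells without cells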
In short: as §1

[13] = Quantitative highthroughput screen to assess conditional lethalithy of SEM cells grown in Human Plasma-Like Medium with dialyzed fetal bovine serum (HPLM+ds) (AID 1963882)
In short: as §1

SMILES	Potency [1]	Potency [2]	Potency [3]	Potency [4]	Potency [5]	Potency [6]	Potency [7]	Potency [8]	Potency [9]	Potency [10]	Potency [11]	Potency [12]	activity (max response) [5] [%]	Potency [13]
Cc1ccccc1C(=O)c1ccc(Nc2ccc(Br)cc2N)cc1Cl	11.8 µM (active) and 13 µM (active)	16.6 µM (active) and 18.4 µM (active)	inactive	20.9 µM (active)	31.6 µM (active)									
CCC(c1ccc(O)cc1)C(CC)c1ccc(O)cc1 (stereo not given)	20.9 µM (active)	26.3 µM (active)	inactive		17.8 µM (active)	inactive	inactive	inactive	inactive	15.8 µM (active)				
NC(=O)c1cccc2[nH]c(-c3ccc([C@H]4CCCN4)cc3F)nc12	20.6 µM (active)	16.6 µM (active)	inactive	18.7 µM (active)						8.91 µM (active)	3.72 µM (active)	2.64 µM (active)	-3	
O=C(Nc1cccnc1)N1CCC(Cc2cccc(Oc3ccc(C(F)(F)F)cn3)c2)CC1	3.66 µM (active) and 4.17 µM (active)	4.61 µM (active) and 3.72 µM (active)	10.5 µM (active)		15.8 µM (active)	8.33 µM (active)	8.33 µM (active)	4.18 µM (active)	3.72 µM (active)	17.8 µM (active)	2.96 µM (active)			
CC(C)c1cc(C(C)C)c(CC(=O)NS(=O)(=O)Oc2c(C(C)C)cccc2C(C)C)c(C(C)C)c1	11.6 µM (active)	4.68 µM (active)	inactive			inactive	inactive	inactive	inactive		inactive	inactive	-25.2	inactive
Nc1nc(-c2nn(Cc3ccccc3F)c3ncccc23)nc(N)c1N1CCOCC1	inactive	inactive	inactive			inactive	inactive	inactive	inactive	inactive	inactive	inactive	8.84	inactive
